# According to the supplement of paper PMC12282887:
# ± gives the standard deviation of the averaged measurements.
# Tests used:
# Assay in all cases: promoter activity interaction Z-score (Lux/OD deviation from empty-vector control); higher = stronger promoter induction by the compound
# [1] = test system: E. coli BW25113 acrABp lux reporter
# In short: (§1)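 E. coli BW25113, as wild type or one of three single-gene deletion strains, carried low-copy luxCDABE promoter reporters and grew in 40 µl LB Lennox in 384-well plates at 37°C, with OD600 and luminescence read every 30 min for 12 h. Each compound was run at four 1:2 dilutions in biological duplicates, integration spanned 0–8 h for wild type and 1–9 h for deletion strains, and wells under 10% of the median growth value were dropped. The score is the Z-transformed residual of growth-normalised luminescence fitted against a control.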
# [2] = test system: E. coli BW25113 marRABp lux reporter
# In short: as §1
# [3] = test system: E. coli BW25113 micFp lux reporter
# In short: as §1
# [4] = test system: E. coli BW25113 ompFp lux reporter
# In short: as §1
# [5] = test system: E. coli BW25113 robp lux reporter
# In short: as §1
# [6] = test system: E. coli BW25113 soxSp lux reporter
# In short: as §1
# [7] = test system: E. coli BW25113 tolCp lux reporter
# In short: as §1
# [8] = 28.4 µg/ml, genetic background: wild type
# [9] = 28.4 µg/ml, genetic background: ΔmarA
# [10] = 28.4 µg/ml, genetic background: Δrob
# [11] = 28.4 µg/ml, genetic background: ΔsoxS
# [12] = 56.8 µg/ml, genetic background: wild type
# [13] = 56.8 µg/ml, genetic background: ΔmarA
# [14] = 56.8 µg/ml, genetic background: Δrob
# [15] = 56.8 µg/ml, genetic background: ΔsoxS
# [16] = 113.7 µg/ml, genetic background: wild type
# [17] = 113.7 µg/ml, genetic background: ΔmarA
# [18] = 113.7 µg/ml, genetic background: Δrob
# [19] = 113.7 µg/ml, genetic background: ΔsoxS
# [20] = 227.3 µg/ml, genetic background: wild type
# [21] = 227.3 µg/ml, genetic background: ΔmarA
# [22] = 227.3 µg/ml, genetic background: Δrob
# [23] = 227.3 µg/ml, genetic background: ΔsoxS
compound,measurement,setting,value
O=c1[nH]c(=O)c2[nH]c(O)nc2[nH]1 [Sodium urate],promoter activity interaction Z-score,[1]; [8],0.0607 ± 0.068
same,promoter activity interaction Z-score,[1]; [9],-0.691 ± 0.25
same,promoter activity interaction Z-score,[1]; [10],0.112 ± 0.14
same,promoter activity interaction Z-score,[1]; [11],-0.119 ± 0.36
same,promoter activity interaction Z-score,[1]; [12],0.0108 ± 0.15
same,promoter activity interaction Z-score,[1]; [13],-1.36 ± 0.16
same,promoter activity interaction Z-score,[1]; [14],0.00464 ± 0.19
same,promoter activity interaction Z-score,[1]; [15],-0.118 ± 0.35
same,promoter activity interaction Z-score,[1]; [16],0.121 ± 0.12
same,promoter activity interaction Z-score,[1]; [17],-1.18 ± 0.34
same,promoter activity interaction Z-score,[1]; [18],-0.0273 ± 0.041
same,promoter activity interaction Z-score,[1]; [19],-0.102 ± 0.19
same,promoter activity interaction Z-score,[1]; [20],0.0857 ± 0.087
same,promoter activity interaction Z-score,[1]; [21],-0.114 ± 0.23
same,promoter activity interaction Z-score,[1]; [22],0.315 ± 0.14
same,promoter activity interaction Z-score,[1]; [23],-0.127 ± 0.56
same,promoter activity interaction Z-score,[2]; [8],-0.098 ± 0.014
same,promoter activity interaction Z-score,[2]; [9],-0.367 ± 0.46
same,promoter activity interaction Z-score,[2]; [10],-0.0815 ± 0.3
same,promoter activity interaction Z-score,[2]; [11],-0.136 ± 0.38
same,promoter activity interaction Z-score,[2]; [12],-0.215 ± 0.019
same,promoter activity interaction Z-score,[2]; [13],-0.183 ± 0.45
same,promoter activity interaction Z-score,[2]; [14],-0.209 ± 0.11
same,promoter activity interaction Z-score,[2]; [15],-0.198 ± 0.26
same,promoter activity interaction Z-score,[2]; [16],0.0146 ± 0.11
same,promoter activity interaction Z-score,[2]; [17],-0.285 ± 0.48
same,promoter activity interaction Z-score,[2]; [18],-0.227 ± 0.062
same,promoter activity interaction Z-score,[2]; [19],-0.19 ± 0.33
same,promoter activity interaction Z-score,[2]; [20],-0.107 ± 0.15
same,promoter activity interaction Z-score,[2]; [21],0.16 ± 0.43
same,promoter activity interaction Z-score,[2]; [22],-0.0974 ± 0.043
same,promoter activity interaction Z-score,[2]; [23],-0.0308 ± 0.28
same,promoter activity interaction Z-score,[3]; [8],0.0581 ± 0.23
same,promoter activity interaction Z-score,[3]; [9],-0.118 ± 0.23
same,promoter activity interaction Z-score,[3]; [10],-0.0289 ± 0.19
same,promoter activity interaction Z-score,[3]; [11],0.0526 ± 0.22
same,promoter activity interaction Z-score,[3]; [12],0.0725 ± 0.02
same,promoter activity interaction Z-score,[3]; [13],-0.0713 ± 0.39
same,promoter activity interaction Z-score,[3]; [14],0.0271 ± 0.23
same,promoter activity interaction Z-score,[3]; [15],0.0688 ± 0.17
same,promoter activity interaction Z-score,[3]; [16],0.114 ± 0.09
same,promoter activity interaction Z-score,[3]; [17],-0.218 ± 0.078
same,promoter activity interaction Z-score,[3]; [18],-0.082 ± 0.13
same,promoter activity interaction Z-score,[3]; [19],0.0891 ± 0.29
same,promoter activity interaction Z-score,[3]; [20],0.0879 ± 0.087
same,promoter activity interaction Z-score,[3]; [21],-0.0859 ± 0.057
same,promoter activity interaction Z-score,[3]; [22],-0.12 ± 0.13
same,promoter activity interaction Z-score,[3]; [23],-0.223 ± 0.39
same,promoter activity interaction Z-score,[4]; [8],-0.0285 ± 0.013
same,promoter activity interaction Z-score,[4]; [9],-0.27 ± 0.27
same,promoter activity interaction Z-score,[4]; [10],-0.245 ± 0.31
same,promoter activity interaction Z-score,[4]; [11],0.0289 ± 0.054
same,promoter activity interaction Z-score,[4]; [12],0.162 ± 0.082
same,promoter activity interaction Z-score,[4]; [13],-0.186 ± 0.1
same,promoter activity interaction Z-score,[4]; [14],-0.168 ± 0.14
same,promoter activity interaction Z-score,[4]; [15],0.253 ± 0.42
same,promoter activity interaction Z-score,[4]; [16],0.31 ± 0.34
same,promoter activity interaction Z-score,[4]; [17],-0.874 ± 0.12
same,promoter activity interaction Z-score,[4]; [18],-0.0944 ± 0.13
same,promoter activity interaction Z-score,[4]; [19],0.241 ± 0.093
same,promoter activity interaction Z-score,[4]; [20],0.726 ± 0.41
same,promoter activity interaction Z-score,[4]; [21],0.504 ± 0.044
same,promoter activity interaction Z-score,[4]; [22],0.739 ± 0.45
same,promoter activity interaction Z-score,[4]; [23],0.654 ± 0.45
same,promoter activity interaction Z-score,[5]; [8],0.189 ± 0.027
same,promoter activity interaction Z-score,[5]; [9],-0.944 ± 0.38
same,promoter activity interaction Z-score,[5]; [10],-0.184 ± 0.64
same,promoter activity interaction Z-score,[5]; [11],0.198 ± 0.34
same,promoter activity interaction Z-score,[5]; [12],0.19 ± 0.1
same,promoter activity interaction Z-score,[5]; [13],-0.157 ± 0.22
same,promoter activity interaction Z-score,[5]; [14],0.189 ± 0.29
same,promoter activity interaction Z-score,[5]; [15],0.0419 ± 0.49
same,promoter activity interaction Z-score,[5]; [16],0.246 ± 0.37
same,promoter activity interaction Z-score,[5]; [17],-1.37 ± 0.15
same,promoter activity interaction Z-score,[5]; [18],-0.253 ± 0.052
same,promoter activity interaction Z-score,[5]; [19],-0.163 ± 0.39
same,promoter activity interaction Z-score,[5]; [20],0.613 ± 0.94
same,promoter activity interaction Z-score,[5]; [21],0.235 ± 0.099
same,promoter activity interaction Z-score,[5]; [22],0.286 ± 0.0035
same,promoter activity interaction Z-score,[5]; [23],1.01 ± 0.33
same,promoter activity interaction Z-score,[6]; [8],0.0961 ± 0.26
same,promoter activity interaction Z-score,[6]; [9],-0.0522 ± 0.15
same,promoter activity interaction Z-score,[6]; [10],0.0395 ± 0.24
same,promoter activity interaction Z-score,[6]; [11],-0.0315 ± 0.002
same,promoter activity interaction Z-score,[6]; [12],-0.0307 ± 0.019
same,promoter activity interaction Z-score,[6]; [13],-0.0796 ± 0.096
same,promoter activity interaction Z-score,[6]; [14],0.0954 ± 0.4
same,promoter activity interaction Z-score,[6]; [15],-0.135 ± 0.051
same,promoter activity interaction Z-score,[6]; [16],0.0999 ± 0.14
same,promoter activity interaction Z-score,[6]; [17],-0.0884 ± 0.18
same,promoter activity interaction Z-score,[6]; [18],-0.00479 ± 0.23
same,promoter activity interaction Z-score,[6]; [19],0.0412 ± 0.16
same,promoter activity interaction Z-score,[6]; [20],-0.0463 ± 0.28
same,promoter activity interaction Z-score,[6]; [21],-0.0252 ± 0.33
same,promoter activity interaction Z-score,[6]; [22],0.122 ± 0.45
same,promoter activity interaction Z-score,[6]; [23],-0.094 ± 0.097
same,promoter activity interaction Z-score,[7]; [8],0.639 ± 0.76
same,promoter activity interaction Z-score,[7]; [9],0.214 ± 0.76
same,promoter activity interaction Z-score,[7]; [10],-0.337 ± 0.13
same,promoter activity interaction Z-score,[7]; [11],0.0334 ± 0.15
same,promoter activity interaction Z-score,[7]; [12],-0.365 ± 0.23
same,promoter activity interaction Z-score,[7]; [13],-0.26 ± 0.17
same,promoter activity interaction Z-score,[7]; [14],0.0782 ± 0.61
same,promoter activity interaction Z-score,[7]; [15],-0.0978 ± 0.24
same,promoter activity interaction Z-score,[7]; [16],-0.0784 ± 0.044
same,promoter activity interaction Z-score,[7]; [17],-0.877 ± 0.12
same,promoter activity interaction Z-score,[7]; [18],-0.397 ± 1.1
same,promoter activity interaction Z-score,[7]; [19],0.132 ± 0.047
same,promoter activity interaction Z-score,[7]; [20],-0.0307 ± 0.037
same,promoter activity interaction Z-score,[7]; [21],-0.7 ± 0.17
same,promoter activity interaction Z-score,[7]; [22],1.21 ± 1.3
same,promoter activity interaction Z-score,[7]; [23],-0.0415 ± 0.19
